Measurements as given in PubChem BioAssay AID1851 (National Center for Advancing Translational Sciences (NCATS), 2009).
The campaign covered roughly 16,000 compounds. About 5,800 (36%) were called active. Roughly 23% stayed inconclusive and do not appear here. The list shows a part of the results. Values without a mark were called inactive. The call rests on the fitted dose curve; in most records, active means well fitted curve in the direction sought with a large enough effect; inconclusive means small, poorly fitted or top-dose-only effect, or effect the other way; inactive means no such curve, though single readings can be large or run the other way.

Each compound was assayed against Cytochrome P450 2C19 (Homo sapiens) (UniProt P33261) (assay: Cytochrome panel assay with activity outcomes). Conditions: recombinant CYP, pro-luciferin dealkylation, luminescence, p450-cyp2c19; series mostly up to 57.1 µM.
Chain of Cytochrome P450 2C19 (Homo sapiens) (P33261 whole entry, looked up): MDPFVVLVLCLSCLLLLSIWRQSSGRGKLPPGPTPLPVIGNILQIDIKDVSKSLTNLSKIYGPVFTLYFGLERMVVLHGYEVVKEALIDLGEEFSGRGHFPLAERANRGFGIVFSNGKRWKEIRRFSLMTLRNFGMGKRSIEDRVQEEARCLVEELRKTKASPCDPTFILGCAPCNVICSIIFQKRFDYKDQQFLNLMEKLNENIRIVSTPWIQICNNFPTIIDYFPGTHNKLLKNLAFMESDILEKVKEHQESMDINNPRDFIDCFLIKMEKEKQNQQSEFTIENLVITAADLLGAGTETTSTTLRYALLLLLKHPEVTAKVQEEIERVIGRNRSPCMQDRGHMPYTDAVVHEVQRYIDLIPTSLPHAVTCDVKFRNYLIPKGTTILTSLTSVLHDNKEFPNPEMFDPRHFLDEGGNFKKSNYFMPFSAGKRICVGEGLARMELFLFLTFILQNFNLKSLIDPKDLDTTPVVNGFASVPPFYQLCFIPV
On the % scale 0 is the no-effect control and ±100 the full control effect.

Row | SMILES | AC50 | activity, negative = inhibition
1 | CCC[C@H]1C[C@H](C(=O)N[C@H]([C@@H]2O[C@H](SC)[C@@H](O)[C@H](O)[C@@H]2O)[C@H](C)O)N(C)C1 | inactive | –
2 | O=C(NC1CCCCC1)C(c1cccs1)N(C(=O)C(F)(F)F)c1ccccc1 (stereo not drawn) | 1.58 µM (active) | –
3 | Cc1cccc(NC(=S)NC(=O)c2cc(-c3ccccc3)nc3ccccc23)c1 | 1.58 µM (active) | –
4 | O=C(O)c1c(Br)c(Br)c(Br)c(Br)c1C1c2ccc(O)cc2Oc2cc(O)ccc21 | – | -94.3% [at 11.4 µM]
5 | OCC1CCCN(Cc2ccc(-c3ccccc3)cc2)C1 (stereo not drawn) | inactive | –
6 | Cc1cc(C(C)(C)C)cc(CNC2CCCCC2)c1O | 0.02 µM (active) | –
7 | CC(Oc1ccc(Cl)cc1)C(=O)/C=C/N(C)C (stereo not drawn) | 7.94 µM (active) | –
8 | O=c1cnc2cnc(Oc3cccc(Cl)c3)nc2n1Cc1ccc(F)cc1 | 20 µM (active) | –
9 | N#Cc1cccc(-c2nc3cnc(N4CCOCC4)nc3n(C3CC3)c2=O)c1 | inactive | –
10 | Cc1ccc(S(=O)(=O)c2nc(S(=O)(=O)c3ccc(C)cc3)c(NCc3ccco3)s2)cc1 | 8.91 µM (active) | –
11 | O=C(Oc1ccc(C(=S)N2CCOCC2)cc1Br)c1cc(Cl)ccc1Cl | inactive | –
12 | CN[C@H](CC(=O)O)C(=O)O | inactive | –
13 | c1ccc(CNc2ccnc(-c3ccc4c(c3)OCO4)n2)cc1 | 2 µM (active) | –
14 | Cn1c(=O)c2[nH]c(C3CCCC3)nc2n(C)c1=O | inactive | –
15 | CCn1cc(C(=O)O)c(=O)c2cc3c(cc21)OCO3 | inactive | –
16 | COC(=O)CC1C(=O)NCCN1C(=O)Nc1ccc(Cl)cc1 (stereo not drawn) | inactive | –
17 | OC(CNCc1ccc(F)cc1)(c1ccc(F)cc1)c1ccc(F)cc1 | 7.94 µM (active) | –
18 | CCc1ccc(OCC(=O)OC2CCS(=O)(=O)C2)cc1 (stereo not drawn) | inactive | –
19 | CC(C)(C)c1ccc(O)c(CN(Cc2c(O)ccc3ccccc23)C2CCCCC2)c1 | 2 µM (active) | –
20 | COc1ccc(CCNC(=O)COc2ccc(S(=O)(=O)NC3CCCCC3)cc2Cl)cc1 | 7.94 µM (active) | –
21 | Cc1ccc(NC(=O)c2ccc(CSc3nnc(-c4ccncc4)n3C)cc2)cc1 | inactive | –
22 | Cc1nn(-c2ccc(Cl)cc2)c2sc(C(=O)c3c(N)n(C)c(=O)n(C)c3=O)cc12 | inactive | –
23 | O=S(=O)(O)c1ccc(-c2nnc(-c3ccccn3)nc2-c2ccc(S(=O)(=O)O)o2)o1 | – | -6.8% [at 11.4 µM]
24 | Nc1ccc2c3c(cccc13)C(=O)NC2=O | inactive | –

Row | SMILES | AC50 | activity, negative = inhibition
25 | c1ccc(CNc2nc(-c3ccc4c(c3)OCO4)nc3ccccc23)cc1 | 10 µM (active) | –
26 | CO[C@@H]1COC(=O)[C@H](C)NC(=O)[C@@H](C)COC(=O)CCC[C@H]1C | – | 15.2% [at 11.4 µM]
27 | Cc1cc2ccc(OC(=O)c3ccc(N=C(N)N)cc3)cc2oc1=O | – | 13.8% [at 11.4 µM]
28 | CC(C)OC(=O)CC12CN(C)CC(CC(=O)OC(C)C)(CN(C)C1)C2=O | inactive | –
29 | Cc1onc(-c2ccccc2)c1C(=O)NCCc1c[nH]c2ccccc12 | 1.78 µM (active) | –
30 | C[C@]1(OC(=O)/C=C\c2ccccc2)C[C@@H](O)[C@@]2(O)C=CO[C@@H](O[C@H]3O[C@@H](CO)[C@@H](O)[C@@H](O)[C@@H]3O)[C@H]21 | inactive | –
31 | CC(=O)N1CCN(c2nc(C)nc3sc4c(c23)CCC(C)C4)CC1 (stereo not drawn) | 4.47 µM (active) | –
32 | O=C(O)/C=C(/C(=O)O)[C@]12CCN3CC4=CCO[C@@H]5CC(=O)N[C@@H]1[C@H]5[C@H]4C[C@H]32 | – | -10% [at 11.4 µM]
33 | O=C(O)c1cc(-c2ccc3cc4c(cc3c2)OCO4)nc2ccccc12 | – | 35.1% [at 11.4 µM]
34 | COC(=O)[C@@H]1C[C@H]1[C@@H](NC(=O)Oc1ccc(F)cc1)c1ccccc1 | 10 µM (active) | –
35 | NS(=O)(=O)c1cc(C(=O)O)cc(N2CCCC2)c1Oc1ccccc1 | inactive | –
36 | Cc1cc(NC(=O)Nc2ccc(F)cc2)no1 | 14.1 µM (active) | –
37 | S=C1N(c2ccccc2)C(c2ccc(Cl)cc2)N2CCCN12 (stereo not drawn) | 2.24 µM (active) | –
38 | CC(C)(CN)CN | – | 26.4% [at 11.4 µM]
39 | O=C(NCCNS(=O)(=O)c1ccccc1Cl)c1cc(OCC(F)(F)F)ccc1OCC(F)(F)F | 14.1 µM (active) | –
40 | N[C@@H](CCCP(=O)(O)O)C(=O)O | inactive | –
41 | Cn1c(=N)c(S(=O)(=O)c2ccc(F)cc2)cc2c(=O)n3ccccc3nc21 | 11.2 µM (active) | –
42 | COC(=O)[C@H](N)Cc1ccc(Cl)cc1 | inactive | –
43 | COC(=O)C(NC(=O)c1ccccc1)=C1C=C(C)OC(C)=C1 | inactive | –
44 | Cc1ccc(C(C(=O)NC2CCCCC2)N(CC2CCCO2)C(=O)CNC(=O)c2cccs2)cc1 (stereo not drawn) | 10 µM (active) | –
45 | COc1ccc(C(=O)c2ccccc2)cc1Br | 8.91 µM (active) | –
46 | Cn1c(=O)n(C)c2cc(/C=N/NC(=O)c3ccc(Cl)cc3Cl)ccc21 | 3.98 µM (active) | –
47 | CCCCCCCCCCCCCCCCCCc1ccc(C(=O)/C=C\C(=O)O)cc1 | inactive | –
48 | O=c1ccc(NS(=O)(=O)c2ccc(Cl)cc2)cn1Cc1ccc(Cl)c(Cl)c1 | 0.251 µM (active) | –

Row | SMILES | AC50 | activity, negative = inhibition
49 | Clc1ccccc1-c1cc(NCc2ccccc2)ncn1 | 7.94 µM (active) | –
50 | Cc1sc(N)c(C(=O)c2cccc(C(F)(F)F)c2)c1C | inactive | –
51 | Cc1cc(C)nc(SCC(=O)Nc2ccccc2[N+](=O)[O-])n1 | 7.94 µM (active) | –
52 | O=C(Nc1ccccc1)OCc1cc(-c2ccc(Cl)cc2)on1 | 2 µM (active) | –
53 | COc1ccc(NC(C)=O)cc1NC(=O)CN1CCN(CC(=O)Nc2ccccc2Cl)CC1 | 7.94 µM (active) | –
54 | C#C[C@@]1(O)CC[C@@H]2[C@@H]3CCC4=CC(=O)CC[C@@H]4[C@H]3CC[C@]21C | 5.01 µM (active) | –
55 | FC(F)(F)c1ccccc1-c1ccc2ncnc(NCc3cccnc3)c2c1 | 0.00794 µM (active) | –
56 | COCCCN1C(=O)C(=O)/C(=C(/O)c2ccc(OC)cc2C)C1c1cccnc1 (stereo not drawn) | inactive | –
57 | CCCCNC(=O)[C@@H]1Cc2ccccc2N1C(=O)[C@H](N)CC | inactive | –
58 | COc1ccc2[nH]cc(CCNc3ncnc4ccc(-c5c(C)noc5C)cc34)c2c1 | 3.98 µM (active) | –
59 | OC[C@@H]1O[C@H](n2cnc3c(/C=C(\O)c4ccccc4)ncnc32)[C@H](O)[C@@H]1O | – | 34% [at 11.4 µM]
60 | Cc1cc(C)c(NC(=O)C[C@H](CC(=O)O)c2cccc3ccccc23)c(C(=O)N2CCC3(CCCC3)CC2)c1 | inactive | –
61 | Cc1ccc(NC(=O)Cn2nc([N+](=O)[O-])c(Br)c2C)cc1C | 5.62 µM (active) | –
62 | COc1ccc(C(=O)N2CCC[C@@]3(CCN(c4cccc(-c5ccccc5)c4)C3)C2)cc1 | 7.94 µM (active) | –
63 | O=C(NC(Cc1ccccc1)C(=O)O)/C(=C\c1ccco1)NC(=O)c1ccc(Br)cc1 (stereo not drawn) | inactive | –
64 | COc1ccc2[nH]cc(CCNc3ncncc3-c3ccccc3C(F)(F)F)c2c1 | 0.251 µM (active) | –
65 | CC(=O)[C@@]1(O)Cc2c(O)c3c(c(O)c2[C@H](O[C@H]2C[C@H](N)[C@H](O)[C@H](C)O2)C1)C(=O)c1ccccc1C3=O | inactive | –
66 | NC(=O)Nc1n[nH]c(-c2ccccc2)n1 | – | 13.8% [at 11.4 µM]
67 | COC(=O)[C@@]1(Cc2ccc(OC)cc2)[C@H]2c3cc(C(=O)N(C)C)[nH]c3C[C@H]2CN1C(=O)c1ccccc1 | 5.01 µM (active) | –
68 | CC(C)[C@H](Sc1nc(N)nc2nc[nH]c12)C(=O)O | – | 22.9% [at 11.4 µM]
69 | CC(=O)Nc1ccc(NC(=O)CSc2nnc(-c3ccccc3)n2Cc2ccc3c(c2)OCO3)cc1 | 3.55 µM (active) | –
70 | CCC1(C)Nc2ccccc2C(=O)N1O (stereo not drawn) | inactive | –
71 | Cc1nn(C(=O)c2cccnc2)c(C)c1Sc1ccc(Br)cc1 | 0.631 µM (active) | –
72 | Cc1ccc(S(=O)(=O)CC#CCOC(=O)c2ccc([N+](=O)[O-])cc2)cc1 | 7.94 µM (active) | –

Row | SMILES | AC50 | activity, negative = inhibition
73 | CCC(C)NC(=O)C1CCCN(C(=O)NC2CCCCC2)C1 (stereo not drawn) | 14.1 µM (active) | –
74 | O=C(c1n[nH]c(=O)c2ccccc12)N1CCN(C2c3ccccc3-c3ccccc32)CC1 | 3.16 µM (active) | –
75 | Cn1c(=S)c2[nH]c(SCCN3C(=O)c4ccccc4C3=O)nc2n(C)c1=O | – | 17.2% [at 11.4 µM]
76 | C[C@@H](C(=O)NCCF)[C@H]1C[C@]1(C)[C@H](NC(=O)OCc1ccccc1)c1ccccc1 | 1.26 µM (active) | –
77 | Cc1nc(SCC(=O)NCCc2ccccc2)c2oc3ccccc3c2n1 | 0.178 µM (active) | –
78 | Cc1ccc(OCC(=O)Nn2cnc3ccccc32)cc1 | 20 µM (active) | –
79 | COc1ccccc1N1CCN(CCCCNS(=O)(=O)c2cccc3c(N(C)C)cccc23)CC1 | 0.501 µM (active) | –
80 | CCn1c(SCC(=O)OC)nc2sc3c(c2c1=O)CCC3 | 8.91 µM (active) | –
81 | c1cc(CNCCN2CCNCC2)ccn1 | – | -34.1% [at 11.4 µM]
82 | O=C(Oc1ccccc1)N1CCC2(CCCN(c3ccccn3)C2)CC1 | 7.94 µM (active) | –
83 | CS(=O)(=O)Nc1cccc(-c2nc(Nc3ccncc3)c3ccccc3n2)c1 | 5.01 µM (active) | –
84 | CCCCCCCCCCCCCC(=O)O[C@H](CC(=O)O)C[N+](C)(C)C | inactive | –
85 | O=C(CSc1nnc2c(n1)[nH]c1ccc(F)cc12)OCc1ccccc1 | 0.398 µM (active) | –
86 | COc1ccccc1NC(=O)c1nc[nH]c1C(=O)Nc1ccccc1OC | inactive | –
87 | O=C(COc1ccccc1-c1ccccc1)N/N=C/c1cccc2ccccc12 | 2.24 µM (active) | –
88 | O=C(NCc1ccco1)c1cc(C(=O)C2CC2)c[nH]1 | 25.1 µM (active) | –
89 | CCN(c1nc(N)c(C(=O)N=C(N)N)nc1Cl)C(C)C | inactive | –
90 | CNc1nc(C)cc(C)c1S(=O)(=O)c1ccc(Cl)cc1 | 0.708 µM (active) | –
91 | O=C(CSCc1ccccc1Cl)NNC(=S)Nc1ccccc1 | 2.24 µM (active) | –
92 | COc1ccc(-c2csc(NC(=O)CCn3cnc4ccccc4c3=O)n2)cc1OC | 2.82 µM (active) | –
93 | Cc1ccccc1NC(=S)NC(=O)c1cc(-c2ccccc2)nc2ccccc12 | 2.82 µM (active) | –
